Experimental findings from PubChem BioAssay AID1851 (National Center for Advancing Translational Sciences (NCATS), 2009) are described below.

Structures are written as SMILES. Hit rate of the full screen: of about 16,000 compounds, about 4,000 (25%) were called active. Not shown: some 26% with an inconclusive outcome. Calls follow the shape of the dose curve; as a rule, active = well fitted curve in the direction sought with a large enough effect; inconclusive = small, poorly fitted or top-dose-only effect, or effect the other way; inactive = no such curve, though single readings can be large or run the other way. Only a sample is shown.
% is scaled to controls: 0 for no effect and ±100 for the full control effect.

For the test, the target named is Cytochrome P450 2C9 (Homo sapiens) (UniProt P11712). Briefly: Cytochrome panel assay with activity outcomes. Particulars: recombinant CYP, pro-luciferin dealkylation, luminescence, p450-cyp2c9; series mostly up to 57.1 µM; activity, negative = inhibition: at the top concentration.
Chain of Cytochrome P450 2C9 (Homo sapiens) (P11712 whole entry, looked up): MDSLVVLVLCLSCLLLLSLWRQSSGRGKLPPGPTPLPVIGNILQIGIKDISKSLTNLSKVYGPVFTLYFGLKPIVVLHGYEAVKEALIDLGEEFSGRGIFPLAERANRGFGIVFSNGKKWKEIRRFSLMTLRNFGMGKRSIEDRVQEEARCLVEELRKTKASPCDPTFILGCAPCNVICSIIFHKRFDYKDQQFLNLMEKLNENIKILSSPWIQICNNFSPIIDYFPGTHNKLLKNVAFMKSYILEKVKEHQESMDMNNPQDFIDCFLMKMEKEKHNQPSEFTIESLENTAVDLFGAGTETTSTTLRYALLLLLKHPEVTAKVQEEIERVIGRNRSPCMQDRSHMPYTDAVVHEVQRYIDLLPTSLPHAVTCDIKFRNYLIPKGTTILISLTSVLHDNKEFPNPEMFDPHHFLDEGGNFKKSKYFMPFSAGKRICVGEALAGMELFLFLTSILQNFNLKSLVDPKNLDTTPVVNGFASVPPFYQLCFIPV
For `COc1ccc(NC(=O)N2CC[C@@]3(CCCN(C(=O)c4cccc(F)c4)C3)C2)cc1`, the AC50 result is “inactive”. `O=C(O)c1ccc(C(=O)c2ccccc2C(=O)O)cc1C(=O)O`: the activity, negative = inhibition is -6.86% [at 11.4 µM] (inactive). Take `Nc1nc2c(c(=O)[nH]1)CN(CCCN1CCOCC1)CN2`: the activity, negative = inhibition was 11% [at 11.4 µM] (inactive). Still for that read-out and setting: the same measure for `O=C(NCc1cccnc1)[C@@H]1[C@@H](C(=O)O)[C@H]2CC[C@@H]1O2`: -5.99% [at 11.4 µM] (inactive).

As for `CC(C)NC[C@@H](O)c1ccc(O)c2ncccc12`, the activity, negative = inhibition is 11% [at 11.4 µM] (inactive). Consider `Clc1ccc(COn2c(-c3ccccc3)nc3ccccc32)cc1`, for which the AC50 was 10 µM (active). Turning to `COc1cc(OC)cc(C(=O)Nn2cc(C(=O)N3CCN(C)CC3)c3ccccc3c2=O)c1`, the AC50 is 11.2 µM (active).

Consider `CC=C(/C(=C/C)c1ccc(O)cc1)c1ccc(O)cc1`, for which the AC50 was 0.794 µM (active). Turning to `CCOC(=O)c1c(C)[nH]c(C)c1C(=O)COC(=O)c1ccc(S(=O)(=O)N(CC)CC)cc1`, the AC50 was 0.355 µM (active).

For `COC(=O)c1c(-c2cc(OC)c(OC)c(OC)c2)c2ccc(OCc3ccccn3)cc2c(=O)n1-c1ccc(N)cc1`, the AC50 is 3.98 µM (active).

For the molecule `CON1C(=O)C(=O)N(OC)C(C)(C)C1C` (centres undefined), the “activity, negative = inhibition” value is -9% (inactive). As to `CSC(=NC#N)N1CCN(c2ccc(Cl)cc2)CC1`, the AC50 is 5.01 µM (active). For `O=C(OCc1ccc(Cl)cc1)c1ccccc1C(=O)c1ccccc1`, the AC50 is 4.47 µM (active). With `Cc1noc(C)c1COc1cccc(C(=O)OCC(=O)N2CC(=O)Nc3ccccc32)c1`, the AC50 is 3.55 µM (active). On the same count and under the same terms, the same measure for `O=C(CNC1CCCCCC1)Nc1ccccc1N1CCCCC1`: 28.2 µM (active). The same measure, in the same setting: to `Cc1noc(C)c1C(=O)N1CCC2(CCN(C(=O)Nc3ccccc3)CC2)CC1` belongs “inactive”; to `CCOC(=O)CSc1nnc(NC(=O)c2cccc(S(=O)(=O)N3CCCCCC3)c2)s1`, 1 µM (active). For the molecule `COc1ccc2c(=O)c(-c3ccccc3C)c(C)oc2c1`, the AC50 is 17.8 µM (active). In the case of `CCCCNC(=O)NS(=O)(=O)c1ccc(C(=O)OC(C)C)o1`, the AC50 was 2.82 µM (active).

`COCOc1cc(OC)ccc1C(=O)/C=C\c1ccc2c(c1)OCO2`: the AC50 is 2.51 µM (active). Same read-out and setting: to `COc1ccc(NC(=O)c2ccc(COc3ccccc3)o2)cc1` belongs 0.251 µM (active).

Take `COc1ccc(/C=C/C(=O)c2ccoc2)cc1`: the AC50 is 28.2 µM (active). With `O=C(NC(=S)N(CCCCO)C1CCCCC1)c1sc2ccccc2c1Cl`, the AC50 was 7.94 µM (active). For `Cc1cc([C@](C)(N)C(=O)O)ccc1P(=O)(O)O`, the “activity, negative = inhibition” value is -9.49% (inactive). On the same count and under the same terms, the same measure for `CC(C)(CO)[C@H](O)C(=O)NCCCO`: -1.14% [at 25.6 µM] (inactive); for `O=C(O)CCSC1=NCCN1`: 2.01% [at 11.4 µM] (inactive). Take `Cn1cccc1C(=O)N1CCC2(CCCN(Cc3ccccc3)C2)CC1`: the “activity, negative = inhibition” value is -5.56% (inactive). Consider `COc1cc(NC(=O)c2ccc(COCC(F)(F)F)cc2)cc(OC)c1OC`, for which the “activity, negative = inhibition” value was 22.1% (inactive). Consider `Cc1ccc(C(=O)c2cn[nH]c2-c2cc(Cl)ccc2O)cc1`, for which the AC50 is 2.24 µM (active). `CN(Cc1ccco1)c1nc(-c2ccc3c(c2)OCO3)nc2ccccc12`: the activity, negative = inhibition was -18.1% [at 2.29 µM] (inactive). For `CCCn1c(N)[n+](CC(=O)c2ccco2)c2ccccc21`, the “activity, negative = inhibition” value is -34% (inactive). Same read-out and setting: the same measure for `Cc1cc(C)c(NC(=O)C2CCCN2C)c(C)c1` (centres undefined): 1.9% (inactive); for `C/C(=N\NC(=O)COc1ccc([N+](=O)[O-])cc1)C(C)(C)C`: -13.3% (inactive); for `O=[N+]([O-])c1cc(Cl)cc2c1nc(NCCO)c1ccccc12`: -0.585% [at 11.4 µM] (inactive).

As for `Cn1c(=O)n(-c2cccc(Cl)c2)c(=O)c2c3c(sc21)COC(C)(C)C3`, the AC50 is 15.8 µM (active). Consider `Cn1c(/C=N/NC(=O)c2ccccc2Br)nc2ccccc21`, for which the AC50 was 2 µM (active).

For `CC(C)CO/N=C1/C[C@@H](O)[C@@H](O)[C@@H]2[C@@H]3C(=O)N([C@@H](C)c4ccccc4)C(=O)[C@H]3CC[C@H]12`, the activity, negative = inhibition was -8.59% [at 11.4 µM] (inactive).

With `CCS(=O)(=O)N1CCC(C(=O)NCc2ccc(F)cc2Cl)CC1`, the “activity, negative = inhibition” value was 21.2% (inactive). In the case of `O=C1[C@H]2[C@H]3[C@H](O)[C@H](O)C/C(=N/OC[C@@H](O)COCc4ccco4)[C@H]3CC[C@@H]2C(=O)N1C1CCCCC1`, the activity, negative = inhibition was 23.1% [at 11.4 µM] (inactive). Turning to `CCCC[C@@H]1CN2[C@H](c3ccc(Br)cc3)[C@@H](C)CC[C@H]2C(=O)O1`, the activity, negative = inhibition was -13.2% [at 11.4 µM] (inactive).

Regarding `C/C(=N\N1CCN(C2c3ccccc3-c3ccccc32)CC1)c1cccnc1`, the AC50 was 0.562 µM (active). `COc1cc(C(=O)Nc2nc3ccc4nc(C)sc4c3s2)cc(OC)c1OC`: the “activity, negative = inhibition” value was -37.3% (inactive). As to `CC(=O)N1CCC[C@@]2(CCN(c3ccccc3)C2)C1`, the “activity, negative = inhibition” value is 17.6% (inactive). As to `CO[C@@H]1COC(=O)C/C=C\[C@@H](C)[C@H](OC)COC(=O)[C@@H](C)COC(=O)C/C=C\[C@H]1C`, the activity, negative = inhibition is 11.9% [at 11.4 µM] (inactive). Regarding `Nc1ncnc2c1ncn2[C@@H]1O[C@@H](C(=O)NC2CC2)[C@H](O)[C@@H]1O`, the “activity, negative = inhibition” value is 26.2% (inactive). In the case of `Cc1cc(C)nc(SCCc2cccc[n+]2C)n1`, the activity, negative = inhibition was -3.45% [at 11.4 µM] (inactive). Regarding `Cc1noc(C)c1C(=O)N1CCC2(CCCN(Cc3nccs3)C2)CC1`, the “activity, negative = inhibition” value is 4.27% (inactive).

As to `CC1(C)Cc2c(C#N)c(SCc3ccccc3)nc(N3CCOCC3)c2CO1`, the AC50 is 0.708 µM (active). Turning to `Nc1nc(-c2ccc3ccccc3c2)cc(-c2cc(-c3ccc4ccccc4c3)nc(N)n2)n1`, the activity, negative = inhibition was 8.18% [at 11.4 µM] (inactive). As to `c1ccc(-n2ncc3c(NCCCN4CCOCC4)ncnc32)cc1`, the “activity, negative = inhibition” value is -8.65% (inactive).

For the molecule `CN(C)C(=O)c1ccc(-c2nc(Nc3ccncc3)c3ccccc3n2)cc1`, the activity, negative = inhibition is -8.55% [at 2.29 µM] (inactive).

For the molecule `COCC(=O)N1CCC[C@@]2(CCN(Cc3ccc(C#N)cc3)C2)C1`, the “activity, negative = inhibition” value is 16.8% (inactive). As to `CC(=O)NCCNc1cc(-c2ccccc2CN(C)C)ncn1`, the “activity, negative = inhibition” value is 10% [at 2.29 µM] (inactive). In the case of `COC(=O)[C@@]1(Cc2ccc(F)cc2)[C@H]2c3cc(C(=O)N4CCCC4)n(Cc4cccc5ccccc45)c3C[C@H]2CN1C(=O)c1ccccc1`, the AC50 was 1.58 µM (active). Take `COC(=O)[C@H](N)Cc1ccc(Cl)cc1`: the “activity, negative = inhibition” value was -6.72% (inactive). The same measure, in the same setting: to `CC(=O)OC[C@@H]1O[C@@H](O/N=C2/C[C@@H](O)[C@@H](O)[C@@H]3[C@@H]4C(=O)N(c5cccc(Oc6ccccc6)c5)C(=O)[C@H]4CC[C@H]23)[C@H](OC(C)=O)[C@H](OC(C)=O)[C@@H]1OC(C)=O` belongs 1.66% [at 11.4 µM] (inactive); to `C[C@@]1(C(NC(=O)c2ccc(-c3ccccc3)cc2)c2ccc(Cl)cc2)C[C@H]1C1CCCCC1` (some centres undefined), 4.8% (inactive). Regarding `NCCSc1nc2ccccc2s1`, the AC50 is 1.58 µM (active). Turning to `CN(C)c1ccc(-c2cc(NCc3cccnc3)ncn2)cc1`, the activity, negative = inhibition was -1.19% [at 2.29 µM] (inactive).

For orientation: AC50 means the concentration at which the activity in the assay is half-maximal.
